# Source: the supplement of paper PMC6555819
# Tested on: VDR:RXRa (NR concentration 270 nM, RXRa partner concentration 90 nM)
# Experiment: PBM binding z-score (relative to random genomic background probes); higher = stronger binding; sequences stand for … in GC…GCGATTGACAGCGTAGAATGAAGG
# Method: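 Protein-binding microarray (Agilent 4x180K custom design, double-stranded 60-nt probes: 5' GC cap, 34-nt variable region, 24-nt constant primer region; full probe sequence given). Purified or IVT nuclear receptor:RXRα heterodimers (3:1 NR:RXRα, mostly 270:90 nM) or homodimers were incubated for 1 h in PBS with 2% milk and no ligand, then detected with Alexa488 antibodies. Fluorescence from o1-orientation probes (~5 replicates averaged) was converted to z-scores against 500 random hg19 background probes. Variable regions are seed direct-repeat (DR0–DR5) sites, all their single-nucleotide variants and half-site ablations.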
row,Sequence,PBM binding z-score
1,ATCGAAAGGTCGAAGGTGAGTAGACCCACCCGAA,2.43
2,ATCTCTAGGTAAAGATAGGTCAGTGAATGCAAAT,1.13
3,CCTGCTAGGTCATGCTCAGCTAATCTACAGTATG,1.33
4,TCATATAGGTAAATGCTAGGGGAAAGTCCGATCT,0.846
5,GCATATAGGTAATACAAGGTGAAAGACCGATTGT,0.319
6,ATATGTAGGTTAGCTGGGGTCAGTCAGACTAGGC,4.52
7,CGAACGAGGTCAAGGACAGTGAATCTCCGCACGC,5.09
8,TCTTGTAGATCAACGGGAGGTTAAGAAAGATCGA,0.477
9,GGAACTAGGGCAAGTTGATAGCAGAGTTTGATGG,-0.183
10,AATACAGGGTCAGTAGGCCAGAGTAGGTACGAAT,2.65
11,TAATATAGGTAAATGCTAGGTGAAAGTCCGATCT,0.36
12,ATCTCTAGGTAAAGTTCTGTGAAAGATCGATAGA,0.335
13,CCGAGTAGGTTATGGGGCATTCACGCAACGGTGA,-0.0125
14,CCTATTAGTAGACCATAAGGGCAACCGAAGCTCG,0.553
15,GCTTGTAGATCAAGGTAAAGAAAGACTAAGCTAA,-0.118
16,ATCTCTAGCTAAAAGTTCAGTGAATCCCGAGGAT,0.955
17,CAAACTATGTCACCGGAAGGTCAAAGTCCGCATG,3.84
18,CCAGACAGGTGAGAAGGCAACTCAGCCTCGATTA,-0.345
19,TCATATAGGTAAATGCTAGGTGAAAGTACGATCT,1.15
20,AGTCAAAGTTCAGTACGAGGTAACGTAAAGCACG,2.89

row,Sequence,PBM binding z-score
1,CCGAGTAGGTTAGGGGGCATTCAGGCAACGGTGA,2.93
2,TCATGTAGATCAAGCAGGTTAAGAAAGCCTGAGT,0.938
3,CATACAGGGTCAGCTAGGCAAGAGTAGGGACGGC,2.53
4,TCTTGTAGATCAAAGGTTAAAAAAGCCGAAGCCT,1.64
5,TAGCCTAGGTCATGCCGGCCAGTATAGTGTCGGC,1.95
6,TCTATTAGTTGATTAGGGCCACCGAAACAGCGGA,0.782
7,CCGAGTAGGTTATGGGCCATTCAGGCAACGGTGA,-0.116
8,TGAATGTGGTTAAAGATCAGGGAACGTGGCGTCG,-0.219
9,TCTTGTACATCAATAGAGGTTAAGAAAGTGCGCT,2.07
10,TCATATAGGTAAAAGCTAGGTGAAAGTCCGATCT,0.608
11,ATAAGTAGGTTAGCTGGGGTCATTCAGACTAGGC,5.98
12,GCTCTGAGGACAAGGTCAGAGCTTTGTCCGTAGA,1.68
13,TCTAGATGGTCAAAGGTCACACACTCGAAATGCG,5.33
14,ACTTTTAGTTGACTTAGGGCAACCGATACGACGC,0.839
15,TCATATAGGTAATACAGGTGAAAGTCGGCATCTA,1.31
16,TCTTGTAGATCAATAGAGGTTAAGACAGTGCGCT,1.7
17,CCTACTGGGCCATGAGGTCATTGATATCAACGTT,4.43
18,CTTACAGGGTCAGCTAGGCCAGAGTAGGGACGGC,3.88
19,CCGAGTACGTTATGGGGCATTCAGGCAACGGTGA,0.216
20,CATCCAGGGTCAGCTAGGCCAGAGTAGGGACGGC,3.97
